In PubChem BioAssay AID2435 (The Scripps Research Institute Molecular Screening Center, 2010):
The whole screen tested about 320,000 compounds, of which about 1,000 (0.31%) were called active. What follows is part of a selection rich in actives, with near analogues and random picks from the rest. A number with no mark means an inactive call.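 How the source made its calls: active means activation above the mean of all tested compounds plus 3 SD, cutoff set per screening run (cut at about 20% in these data); inactive means the rest.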

Target: Oxytocin receptor (Homo sapiens) (UniProt P30559)
Test: oxytocin receptor activation by calcium flux – fluorescence, CHO-OTR cells, Fluo-8 calcium, primary screen (AID 2435);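 further: peak over basal fluorescence ratio from a 100 s FLIPR kinetic read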
Settings: Fluo-8 calcium fluorescence, at 3 µM, active compounds read high, normalized: DMSO 0%, oxytocin 100%

Chain of Oxytocin receptor (Homo sapiens) (P30559 whole entry, looked up): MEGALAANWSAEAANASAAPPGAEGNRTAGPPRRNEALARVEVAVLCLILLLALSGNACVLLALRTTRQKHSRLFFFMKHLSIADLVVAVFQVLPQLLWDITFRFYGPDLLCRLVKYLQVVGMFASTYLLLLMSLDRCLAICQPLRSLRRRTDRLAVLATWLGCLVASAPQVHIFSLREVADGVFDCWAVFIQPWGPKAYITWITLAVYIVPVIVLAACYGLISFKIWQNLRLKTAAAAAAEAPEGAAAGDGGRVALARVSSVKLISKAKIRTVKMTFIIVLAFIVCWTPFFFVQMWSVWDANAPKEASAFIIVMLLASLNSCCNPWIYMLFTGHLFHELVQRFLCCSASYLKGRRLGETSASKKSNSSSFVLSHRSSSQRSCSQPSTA

Row | Compound | activation
1 | O=C(Cc1ccc(Cl)cc1)NC(=S)Nc1ccccc1O | 55.4% (active)
2 | C/C(=N/NS(=O)(=O)c1ccccc1)c1ccc(NC(=O)C(F)(F)F)cc1 | -0.88%
3 | CN(c1ccccc1)c1ccc(/C=c2\s/c(=C(/C#N)C(=O)C(C)(C)C)n(Cc3ccco3)c2=O)cc1 | 20.3% (active)
4 | Cn1c(=O)c(=O)n(C)c2cc(S(=O)(=O)CCC(=O)N3CCCCC3)ccc21 | -0.07%
5 | CNC[C@H](CC1CCCCC1)NC[C@H](NCCC1CCCC1)[C@H](C)O | 3.53%
6 | O=C(CCCN1C(=O)CCC1=O)Nc1ccc(Cl)c(C(F)(F)F)c1 | 6.54%
7 | CN(CC(=O)NCc1ccc(Cl)cc1)S(=O)(=O)c1cccs1 | 0.76%
8 | COCCCNC(=S)NC(=O)c1ccccc1 | 0.86%
9 | Cc1cc(N2C(=O)C(O)=C(C(=O)c3ccc(C)o3)C2c2ccc(OCc3ccccc3)cc2)no1 (stereo not given) | 0.01%
10 | O=C(CCNC(=O)c1ccccc1)Nc1nc2ccccc2s1 | 2.26%
11 | CCc1ccc(C2N3CC4([N+](=O)[O-])CN2CC([N+](=O)[O-])(C3)C4(C)C)cc1 (stereo not given) | -1.26%
12 | CCCn1nc2cc(C(=O)NCc3ccccc3)ccc2c1OCC | -2.12%
13 | Cc1ccc2oc(=O)c3cnn(CC(=O)N(Cc4ccco4)C4CCCCC4)c3c2c1 | -1.36%
14 | Cc1ccccc1N1CC(C(=O)Nc2ccc(S(=O)(=O)N3CCCC3)cc2)CC1=O (stereo not given) | 1.72%
15 | Cn1c2ccccc2c(=O)c2c(=O)n(Cc3ccco3)c(COc3ccccc3)nc21 | 1.8%
16 | CC(C)Oc1c(Br)cc(Br)cc1/C=N/NC(N)=S | -1.11%
17 | O=C(NCc1ccncc1)C(=O)NCC1OCCN1S(=O)(=O)c1ccc(Br)cc1 (stereo not given) | 0.38%
18 | CCC(C(=O)OCC(=O)Nc1ccc(C(=O)Nc2ccc(OC)cc2)cc1)c1ccccc1 (stereo not given) | 5.16%
19 | CC(CO)(CO)NC(=O)c1ccc(=O)[nH]n1 | 45.8% (active)
20 | CCc1c(C)sc(NC(=O)OC)c1C(=O)N1CCOCC1 | -0.45%
21 | CCc1ccc2c(c1)C1(NN=C(c3ccccc3)S1)C(=O)N2 (stereo not given) | -1.26%
22 | O=S(=O)(NCCOc1cccc2cccnc12)c1ccc(F)cc1 | 3.57%
23 | COc1cc(OC)c(-n2cc(-c3ccc(Cl)cc3)[nH]c2=O)cc1Cl | 42.2% (active)
24 | Cc1nc(C(=O)Nc2ccc(Cl)cc2)sc1C1(C)CC(c2ccccc2)=NO1 (stereo not given) | 0.47%
25 | CCCc1nc2ccccc2c(C(=O)OCc2nnc(-c3cc(OC)c(OC)c(OC)c3)o2)c1CC | 0.34%
26 | O=C(CCCN1CCc2[nH]c3ccc(F)cc3c2C1)c1ccc(F)cc1 | 24.7% (active)
27 | CC1CCCN(CCCNC(=O)CN2C(=O)COc3ccc(S(=O)(=O)N4CCOCC4)cc32)C1 (stereo not given) | 0.7%
28 | Cn1c(C(=O)OC(C(=O)NC2CCCCC2)c2ccccn2)cc2sccc21 (stereo not given) | -2.18%
29 | CCN(CC)c1ccc2oc(=O)c(C)nc2c1 | 38% (active)
30 | COc1ccc([N+](=O)[O-])cc1NCC(=O)c1ccc(C)cc1 | -1.36%
